# Reference: PubChem BioAssay AID463212 (Sanford-Burnham Center for Chemical Genomics, 2010)
# Hit rate of the full screen: of about 330,000 compounds, about 4,400 (1.3%) were called active. The entries come from a sample that favours actives as a whole. Values without a mark were called inactive.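 The calls were made as follows: active = growth inhibition of the mutant yeast at or above 50%; inactive = the rest.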
# Experiment: growth inhibitors of tim23-1 mutant yeast, primary screen, luminescence, uHTS (AID 463212);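 also: temperature-sensitive mutant grown at 25 °C; plate controls were DMSO-treated mutant yeast for no effect and medium wells lacking yeast for full effect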
# Settings: S. cerevisiae tim23-1 growth, BacTiter-Glo luminescence, 24 h; at 20 µM; active compounds read high
row,Structure (SMILES),inhibition
1,N#Cc1ccc(N2Cc3ccccc3/C2=N/C(=O)Nc2ccc(Cl)cc2)cc1,28.7%
2,Cc1ccc2c(N)c(C(=O)c3ccccc3)sc2n1,48.6%
3,O=C(COC(=O)/C=C/c1cn(-c2ccccc2)nc1-c1cccnc1)Nc1ccc(Cl)cc1Cl,20.1%
4,O=C1COc2ccc(S(=O)(=O)NCCc3ccc(Cl)cc3)cc2N1,8.79%
5,Cc1ccc(-c2nn(C(C)(C)C)c3ncnc(N)c23)cc1,57.5% (active)
6,CCOc1ccc(OCC(=O)Nc2c3c(nn2C(C)(C)C)CS(=O)(=O)C3)cc1,11.1%
7,O=C(O)c1ccc(N/N=C/c2cn(-c3ccccc3)nc2-c2cccs2)cc1,40.4%
8,Cc1cc(NC(=O)c2ccc(F)cc2)ccc1NC(=O)c1ccco1,13.5%
9,CC1=NN(C(N)=S)C(=O)C1N=Nc1cc(Cl)ccc1Cl (stereo not drawn),36.9%
10,Nn1c(SCC(=O)NC2CCCc3ccccc32)nnc1C1CC1 (stereo not drawn),2.69%
11,Cc1occc1C(=O)N/N=C/c1ccc(-c2cccc([N+](=O)[O-])c2)o1,26%
12,COc1ccc(N(Cc2cc3ccc(C)cc3[nH]c2=O)S(=O)(=O)c2ccccc2)cc1,48.9%
13,COc1ccc(CCNC(=O)C2CCCN(Cc3nc(-c4cccc(Cl)c4)oc3C)C2)cc1OC (stereo not drawn),7.77%
14,CC(=O)Oc1ccc(N(C(C)=O)S(=O)(=O)c2ccc3ccccc3c2)cc1Br,59.3% (active)
15,CC(=C/c1ccccc1)/C=N/NC(=O)c1cc(C)oc1C,-0.867%
16,CCOc1ccc(C(c2c(C)[nH][nH]c2=O)c2c(C)[nH][nH]c2=O)cc1OCC,54.5% (active)
17,Cc1ccccc1C1=N/C(=C/c2cccnc2)C(=O)O1,51.8% (active)
18,O=C(CSc1cccc2cccnc12)N/N=C/c1cccnc1,52.9% (active)
19,COC(=O)c1sccc1NC(=O)COc1ccc(Cl)cc1,6.02%
20,CC(=O)Oc1ccc(C(C)=O)c2c1OCCO2,5.79%
21,CCOC(=O)CSc1nnc(CNC(=O)Cc2ccccc2)n1-c1ccccc1OC,7.97%
22,Cc1nc2cc(S(=O)(=O)C(F)(F)F)ccc2s1,-1.26%
23,COC(=O)c1c(NC(=O)CSc2nncs2)sc2c1CCCCC2,52.6% (active)
24,CCCCC1(C(=O)OCC)NC(c2ccc(O)cc2)C2C(=O)N(c3ccccc3)C(=O)C21 (stereo not drawn),1.2%

row,Structure (SMILES),inhibition
1,CC1CCCN(CCCNC(=O)CN2C(=O)COc3ccc(S(=O)(=O)N4CCOCC4)cc32)C1 (stereo not drawn),-34.2%
2,O=C(CN(C(=O)c1csnn1)c1ccc(Br)cc1)NC1CCCC1,6.83%
3,CC1CCCCC12NC(=O)N(CC(=O)N1CCN(c3ccccc3)CC1)C2=O (stereo not drawn),17.7%
4,COc1cc(/C=C2/C(=O)ON=C2C)ccc1OCc1ccccc1F,66.9% (active)
5,Clc1ccc(-c2nnc(-c3ccccc3)nc2N2CCSCC2)cc1,45.4%
6,COc1ccc(NC(=O)/C(C#N)=C\c2cc(OC)c(OCc3ccc(C(=O)O)cc3)cc2Br)cc1,20.5%
7,CN1C(=O)/C(=C\c2cc(Br)cs2)c2ccccc21,24.9%
8,O=C(Nc1ccc(N2CCOCC2)nc1)c1c(F)cccc1F,-3.3%
9,COc1ccc(N=Nc2c(-c3ccc(OC)cc3)[nH]oc2=O)cc1,2.46%
10,CC(=O)N1CCOc2ccc(S(=O)(=O)N3CCN(c4cccc(C(F)(F)F)c4)CC3)cc21,36.1%
11,O=C(Oc1c(-c2ccco2)oc2ccccc2c1=O)c1cccnc1,51.2% (active)
12,C/C(=N\N(C)C)c1ccc(OCCOc2ccc([N+](=O)[O-])cc2)cc1,20.4%
13,Cc1ccc2nc(Nc3ccccc3O)nc(-c3ccccc3)c2c1,24.4%
14,CCC(C)c1ccc(NC(=O)COC(=O)C2CCCC2)cc1 (stereo not drawn),56.9% (active)
15,Cc1ccccc1CSc1nnc(Cn2c(=O)sc3ccccc32)n1C,18.7%
16,O=C(NCCc1ccco1)c1nn(Cc2ccccc2)c(=O)c2ccccc12,8.6%
17,CCS(=O)(=O)Nc1cccc(-c2cc(-c3ccccc3)c3cc(C)ccc3n2)c1,29.6%
18,Cc1[nH][nH]c(=O)c1C(c1ccc(-c2ccc(Cl)cc2)o1)c1c(C)[nH][nH]c1=O,84.6% (active)
19,C/C(CC(=O)Nc1cccc(F)c1)=N\NC(=O)C(=O)NC1CCCCC1,18.3%
20,O=C(CCS(=O)(=O)Cc1ccccc1F)NCCCN1CCCCC1,-8.7%
21,CC(OC(=O)c1ccc([N+](=O)[O-])cc1)C(=O)NCC1CCCCC1 (stereo not drawn),3.5%
22,O=c1c2cc(Br)ccc2nc(-c2cccc(Cl)c2)n1O,65.8% (active)
23,CC(C)C[C@H](NC(=O)NCCc1ccc(Cl)cc1)C(=O)O,9.43%
24,COc1ccc(-c2nn(-c3ccccc3)cc2/C=N/Nc2ccccn2)cc1OC,45.7%

row,Structure (SMILES),inhibition
1,CCC(=O)N1CCC(C(N)=O)(N2CCCCC2)CC1,-3.89%
2,Cc1ccc2nc(-c3ccc(NC(=O)c4cccnc4)cc3)oc2c1,52% (active)
3,C#CCOc1ccc(/C=C2/C(=O)ON=C2C)cc1OCC,28.2%
4,Cc1cccc(C)c1NC(=O)CSc1nnc(-c2ccccc2)n1Cc1ccc2c(c1)OCO2,3.97%
5,CC(=O)Nc1ccc(NC(=O)COC(=O)C2CCC(C(C)(C)C)CC2)cc1 (stereo not drawn),32.6%
6,O=C(NC(=S)NC1CCCCC1)c1ccc(Cl)cc1,67.3% (active)
7,[O-][n+]1c2c(nn1-c1ccc(Cl)c(Cl)c1)-c1nonc1CC2,4.72%
8,O=C(Nc1cc(S(=O)(=O)N2CCOCC2)ccc1N1CCOCC1)c1c(F)cccc1Cl,14.4%
9,N#C/C(=C\c1cccnc1)C(=O)Nc1ccc(SC(F)F)cc1,76.7% (active)
10,CCOC(=O)/C=C/C(=O)OCC(=O)NC(c1ccccc1)c1ccccc1,40.9%
11,Cc1cc(C)cc(OCC(=O)Nc2cc(NC(=O)COc3cc(C)cc(C)c3)cc(C(=O)O)c2)c1,1.96%
12,Cc1cc(=O)oc(C)c1C(=O)NC1CC(C)(C)NC(C)(C)C1,13.7%
13,Cc1c(S(=O)(=O)NCc2ccccc2)c(=O)n(C)c(=O)n1C,4.82%
14,Cc1cc(N2CCOCC2)nc2ccc(NC(=S)N3CCN(Cc4ccccc4)CC3)cc12,7.08%
15,CCN(CC(=O)Nc1ccc(OC)cc1)C(=O)CSCc1ccc(C)cc1,25%
16,CCc1ccccc1NC1c2ccccc2C(=O)N1c1cccnc1 (stereo not drawn),-9.01%
17,CCCCCNC(=O)C1c2ccccc2Oc2ccccc21,18.6%
18,C(=N/N1CCN(c2ccccc2)CC1)/c1cccs1,15.3%
19,COc1ccc(OCC(=O)Nc2ccc(NC(=O)c3ccco3)c(C)c2)cc1,16.1%
20,O=C1C=C(c2cccc(Cl)c2)C[C@@H](c2ccc(F)cc2)C1,35.1%
21,Oc1ccccc1CNc1ncc(Br)cc1Br,45.5%
22,CCOC(=O)c1cc2cc(-c3c(C(=O)OCC)oc4cc(O)cc(O)c4c3=O)ccc2o1,14.3%
23,Cc1c(C)c2ccc(OCC(=O)N3CCN(c4cccc(Cl)c4)CC3)cc2oc1=O,-6.57%
24,CC(=O)n1cc([C@@H]2C=C(C(=O)N3CCN(Cc4ccc5c(c4)OCO5)CC3)O[C@H](OCc3ccc(CO)cc3)C2)c2ccccc21,5.34%

row,Structure (SMILES),inhibition
1,O=S(=O)(c1ccc(SCc2ccc(Br)cc2)nc1)N1CCOCC1,6.55%
2,O=C(Nc1nonc1-c1ccc(Cl)cc1)c1ccco1,29.1%
3,CCCc1[nH]nc2c1C(c1ccc(Br)s1)C(C#N)=C(N)O2 (stereo not drawn),86.6% (active)
4,CC(C)(C)c1ccc(C(=O)N2CCN(CCNC(=O)C(=O)Nc3ccc(F)cc3)CC2)cc1,16.2%
5,CC(=O)c1ccc(NC(=O)C2CCCN2S(=O)(=O)c2cccs2)cc1 (stereo not drawn),14.8%
6,Clc1cccc(-c2nc(NCC3CCCO3)c3ccccc3n2)c1 (stereo not drawn),28.9%
7,COC(C/C=C/C(=O)[C@@H](C)OCc1ccccc1)OC,56.2% (active)
8,CC(Sc1nc2cc(Cl)ccc2s1)C(=O)Nc1ccc2c(c1)OCO2 (stereo not drawn),32%
9,O=C(NNC(=S)NC1CCCCC1)c1ccccc1Cl,5.3%
10,CCc1cc(=O)oc2c(C)c(OCC(=O)N3CC[C@@]4(O)CCCC[C@H]4C3)ccc12,2.55%
11,CCCCN1C(=O)/C(=C(/C#N)C(N)=O)c2ccccc21,21.8%
12,CN=C(c1ccccc1)c1c(C)cccc1C,3.2%
13,O=C(NCCCN1CCOCC1)c1cc(-c2cccc(O)c2)on1,-0.573%
14,COc1cc2c(C(=O)N(C)c3cc(Cl)ccc3OC)cn(C)c(=O)c2cc1OC,10%
15,COc1ccccc1NS(=O)(=O)c1ccc(C)c(C(=O)NNC(=O)c2csc(N3CCOCC3)n2)c1,-7.58%
16,O=S(=O)(Nc1ccc(O)c2ccccc12)c1ccc(OC(F)(F)F)cc1,28.5%
17,CCOC(=O)c1ccc(NC(=O)c2cccnc2)cc1,13.2%
18,Cc1cccc(NC(=O)c2ccc3ccccc3n2)n1,26.7%
19,COc1ccc2c(c1)C(NS(=O)(=O)OCC(Cl)(Cl)Cl)CCC2 (stereo not drawn),55.4% (active)
20,CC[C@]12c3[nH]c4ccc(OC)cc4c3CCN1C(=O)C(CC(=O)NCCN1CCOCC1)C[C@@H]2C(=O)N1CCN(C(=O)C2CC2)CC1 (stereo partly drawn),26.2%
21,N/C(=N\OC(=O)CCCC(=O)O)c1ncc(C(F)(F)F)cc1Cl,9.72%
